Measurements published in ChEMBL document CHEMBL4513160, “CO-ADD screening of MMV (CH) - Small Polar Library”.
Screen size: about 23,000 compounds; about 30 (0.1%) showed an effect of 50% or more. The full list was thinned out, with strong results kept by preference. Results with a measured potency or affinity are listed apart.

Test system: Pseudomonas aeruginosa
Conditions: Concentration 300 ug.mL-1; ASSAY_TEST Inhibition of Bacterial Growth; detection method Absorption (OD600); MEDIA CAMHB; plate type 384well; NBS; CORNING #3640; time 18 hr

SMILES | Inhibition [%]
CCc1ccc(C2CNCCO2)cc1 (stereo unspecified) | 46.05
